Results on 40 compounds are retold here after PubChem BioAssay (EPA / NIEHS).

Inconclusive results are not listed. Active and inactive are the calls of the source. Rule for the calls: active = hit-call score of the fitted dose curve at least 0.9, where 1 is the maximum; inconclusive = response in the unintended direction; inactive = score below 0.9.

Usually AC50 stands for the concentration at which the activity in the assay is half-maximal.

Sequence of human Peroxisome Proliferator-activated Receptor delta (PPARd), PPARD (gene 5467) (Q03181 whole entry, looked up): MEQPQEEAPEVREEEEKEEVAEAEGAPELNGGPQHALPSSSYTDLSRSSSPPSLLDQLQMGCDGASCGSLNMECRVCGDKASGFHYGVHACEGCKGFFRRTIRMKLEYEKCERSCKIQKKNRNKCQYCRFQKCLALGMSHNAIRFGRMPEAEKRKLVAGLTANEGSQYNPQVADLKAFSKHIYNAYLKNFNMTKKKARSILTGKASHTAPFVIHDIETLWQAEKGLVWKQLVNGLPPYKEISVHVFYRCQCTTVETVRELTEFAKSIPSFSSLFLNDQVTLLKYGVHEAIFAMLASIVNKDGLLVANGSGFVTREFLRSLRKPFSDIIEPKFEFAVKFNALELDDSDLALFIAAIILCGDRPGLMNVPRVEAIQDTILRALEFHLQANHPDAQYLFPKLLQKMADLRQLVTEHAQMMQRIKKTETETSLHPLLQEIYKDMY

The experiment addresses human Peroxisome Proliferator-activated Receptor delta (PPARd), PPARD (gene 5467) (UniProt Q03181). Kind of experiment: ATG_PPARd_TRANS: Attagene TRANS-FACTORIAL HepG2 Assay for human Peroxisome Proliferator-activated Receptor delta (PPARd) (AID 2283002). The method, then:
ATG_TRANS is a cell-based, multiplexed-readout assay that uses HepG2, a human liver cell line, with measurements taken at 24 hours after chemical dosing in a 24-well plate.ATG_PPARd_TRANS is one of 30 assay component(s) measured or calculated from the ATG_TRANS assay. It is designed to make measurements of mRNA induction, a form of inducible reporter, as detected with fluorescence intensity signals by Reverse transcription polymerase chain reaction (RT-PCR) and Capillary electrophoresis technology.Data from the assay component ATG_PPARd_TRANS was analyzed into 1 assay endpoint. This assay endpoint, ATG_PPARd_TRANS, was analyzed in the positive analysis fitting direction relative to DMSO as the negative control and baseline of activity. Using a type of inducible reporter, measures of mRNA for gain-of-signal activity can be used to understand the reporter gene at the transcription factor-level as they relate to the gene PPARD. Furthermore, this assay endpoint can be referred to as a primary readout, because this assay has produced multiple assay endpoints where this one serves a reporter gene function. To generalize the intended target to other relatable targets, this assay endpoint is annotated to the nuclear receptor intended target family, where the subfamily is non-steroidal.
Human liver HepG2 cells are transiently transfected with multiple reporter transcription units (MRTUs) in 6-well plates using FuGene 6 reagent (Roche; 3 ml FuGene/1 mg DNA). The MRTU constructs are regulated by a cis-regulating element (promoter). […] A major difference between the CIS and TRANS system is that in CIS activities of endogenous TFs are measured, whereas the TRANS assay evaluates changes in activities of exogenous, chimeric NR-Gal4 proteins. […] At the end of 24 hour incubation, total RNA was isolated using TriZol reagent (Invitrogen). The isolated RNA is then reverse-transcribed using oligo(dT) primer and Mo-MLV reverse transcriptase (Invitrogen) with DNAse I (Ambion) treatment for 30 min. The one-tenth of the produced cDNA was amplified by PCR using Taq DNA polymerase (Invitrogen) and two reporter sequence-specific primers. The PCR products were fluorescently labeled by primer extension with 6-arboxyfluorescein (6-FAM) 5'-labeled reporter sequence-specific primer (2 min at 95 C, 20 s at 68 C and 10 min at 72 C) and these products were digested with 5U of HpaI (New England Biolabs) for 2h at 37 C. The fragments were purified using Qiaquick PCR columns (Qiagen), analyzed on an ABI 3130xL genetic analyzer (Applied Biosystems) with peak positions identified by using a set of X-rhodamine (ROX)-labeled MapMarker1000 molecular weight standards (BioVentures). The raw capillary electrophoresis data was processed using Attagraph software (Attagene).
In the case of `O=C(C=Cc1ccccc1)OCc1ccccc1`, the outcome was inactive.
Same read-out and setting: for `CCCCCCOC(=O)C(C)CC` (stereo not given) the value was “inactive”; for `Nc1ccc(-c2ccc(F)cc2)cc1`, “inactive”.
With `CCCCCC(C)O` (stereo not given), the compound was classed as inactive.
For `CCC(C)(C)C1CCCCC1OC(C)=O` (stereo not given), the compound was classed as inactive.
For `CC(C)(C)C1CCCCC1=O` (stereo not given), the call was inactive.
On the same count and under the same terms, then `C#CC1(O)CC[C@H]2[C@@H]3CCC4=CCCC[C@@H]4[C@H]3CC[C@@]21C` (stereo not given in full), with “inactive”; and `Nc1ccc(N=Nc2ccccc2)c(N)n1`, with “inactive”; and `CCOc1nc(F)cc2nc(S(=O)(=O)Nc3c(Cl)cccc3C(=O)OC)nn12`, with “inactive”.
For `N#CCc1ccc(Cl)cc1Cl`, the compound was classed as inactive.
Still for that read-out and setting: for `C=CC(C)(CCC=C(C)C)OC(=O)CC(C)C` (stereo not given) the value was “inactive”; for `O=S1(=O)OC(c2ccc(O)cc2)(c2ccc(O)cc2)c2ccccc21`, “inactive”; for `O=S(=O)(O)c1cc(S(=O)(=O)O)c2ccc3c(S(=O)(=O)O)cc(S(=O)(=O)O)c4ccc1c2c43`, “inactive”.
Same read-out and setting: for `CC(=O)[C@H]1[C@H](C#N)C[C@H]2[C@@H]3CC=C4C[C@@H](O)CC[C@]4(C)[C@H]3CC[C@@]21C` the value was “inactive”; for `CCOC(=O)CC(C(C)=O)C(C)=O`, “inactive”.
`CCC(Cc1ccccc1)(C(=O)c1ccc(N2CCOCC2)cc1)N(C)C` (stereo not given): the compound was called inactive.
The same measure, in the same setting: then `CCCCCCCCCCCCCCCC(=O)OCC`, with “inactive”; and `Nc1ccc(Oc2ccc(N)c(N)c2)cc1`, with “inactive”; and `CCCNC(=O)NS(=O)(=O)c1ccc(Cl)cc1`, with “inactive”.
Same read-out and setting: then `CCCCCCCCCCCCCCCC[N+](C)(C)CC`, with “inactive”; and `Cc1ccc(N)c([N+](=O)[O-])c1`, with “inactive”; and `O=S(=O)(O)CC(O)CCl` (stereo not given), with “inactive”.
Still for that read-out and setting: then `CC(C)(C)C(=O)CCc1ccc(Cl)cc1`, with “inactive”; and `COc1ccc(NC(C)=O)cc1N`, with “inactive”.
Consider `O=C(O)c1ccccc1Nc1cccc(C(F)(F)F)c1`, for which the AC50 was 40.1 µM (active).
On to `Cc1cc(C)c(C)c(C)c1`, for which the outcome was inactive.
`C=CC=CC=CCCCCC`: the result was inactive.
Same read-out and setting: then `C=CC(C)(C)C`, with “inactive”; and `CN(C)c1ccc(C(=N)c2ccc(N(C)C)cc2)cc1`, with “inactive”.
The same measure, in the same setting: for `C(=CC=Nc1ccccc1)C=CNc1ccccc1` the value was “inactive”.
As for `c1ccc2c(c1)ccc1ncccc12`, the outcome was inactive.
On the same count and under the same terms, for `N[C@H]1C(O)O[C@H](CO)[C@H](O)[C@@H]1O` (stereo not given in full) the value was “inactive”; for `O=C(c1ccc(O)cc1)c1ccc(O)cc1O`, “inactive”.
With `CC(=O)[C@@]1(O)CC[C@H]2[C@@H]3C[C@H](C)C4=CC(=O)C=C[C@]4(C)[C@@]3(F)[C@@H](O)C[C@@]21C`, the outcome was inactive.
Same read-out and setting: then `Nc1ncn([C@@H]2O[C@H](CO)[C@@H](O)[C@H]2O)c(=O)n1`, with “inactive”; and `C=CCCCCCCCCC(=O)OCCCC`, with “inactive”.
`O=c1c2ccccc2nnn1CCl`: the call was inactive.
`C=C[C@](C)(O)CC[C@@H]1[C@@]2(C)CCCC(C)(C)[C@@H]2CC[C@@]1(C)O`: the outcome was inactive.
Same read-out and setting: then `O=C(Cl)c1cc(C(=O)Cl)cc(C(=O)Cl)c1`, with “inactive”; and `COc1cc(C)ccc1C(C)C`, with “inactive”.
